Consider 16 compounds from PubChem BioAssay.

Molecules are shown by their SMILES. Values joined by “and” are separate entries in the source; they are usually repeats but may differ in a detail not shown here. Equal entries are not always repeated. Inconclusive results are not listed. Active and inactive are the calls of the source. Cut-off read from the data, not from the text of the source, unless noted: active = inhibition above about 80%; inactive = the rest.

The nature of experiment [1]: liver-stage malaria parasite growth inhibition, primary screen, cell-based, HepG2, luciferase luminescence, HepG2 viability (AID 624349; in the data active = parasite load remaining mostly below about 12%, no sharp cut-off; inactive = mostly above about 10%;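 note: 100% = mean of DMSO negative control wells on the same plate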). Particulars: P. berghei liver stage in HepG2, luciferase luminescence, concentration not given here; parasite load remaining: stronger effect = lower value; viability: measured here: HepG2 viability without parasites.
Experiment [2] in a line: CRL2098 osteosarcoma cell growth inhibition, synergistic combos for chromothripsis tumors, BGB or cisplatin IC20 combos (AID 1671454).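 Note: cells exposed for 96 h before readout; 0% = vehicle DMSO and 100% = killing by high DMSO.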 Particulars: CRL2098 osteosarcoma cells, drug combinations, stronger effect = higher value.
Experiment [3] can be described thus: HD-MB03 medulloblastoma cell growth inhibition, synergistic combos for chromothripsis tumors, BGB or cisplatin IC20 combos (AID 1671455; in the data active = inhibition above about 83%;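 note: 0% = vehicle DMSO and 100% = high DMSO as cytotoxic control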). Particulars: HD-MB03 medulloblastoma cells, stronger effect = higher value.
Experiment [4] can be described thus: UWB1.289 ovarian carcinoma cell growth inhibition, synergistic combos for chromothripsis tumors, BGB or cisplatin combos (AID 1671456).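 Note: cells exposed to compound for four days; 0% = vehicle DMSO and 100% = killing by high DMSO.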 Particulars: UWB1.289 ovarian carcinoma cells, stronger effect = higher value.
The nature of experiment [5]: LFS_MB_2R medulloblastoma cell growth inhibition, synergistic combos for chromothripsis tumors, cisplatin combos (AID 1671457).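 Note: cells exposed to compound for four days before readout.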 Particulars: LFS_MB_2R medulloblastoma cells, stronger effect = higher value.
Experiment [6] can be described thus: UWB1.289_BRCA1 ovarian cancer growth, cell-based, BGB or cisplatin combinations (AID 1671459). Particulars: UWB1.289 BRCA1 ovarian carcinoma, drug combinations, stronger effect = higher value.
The nature of experiment [7]: human astrocyte viability loss, single and combined drugs, cytotoxicity control for chromothriptic childhood tumor combination screen, cell-based, BGB or cisplatin IC20 combos (AID 1671460).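 Note: cells exposed to compounds for 96 hours before viability readout; 0% = vehicle and 100% = killing control.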 Particulars: Human astrocytes, drug combinations, stronger effect = higher value.
For experiment [8], the target named is NAD(+) hydrolase SARM1 (Homo sapiens) (UniProt Q6SZW1). The experiment can be described thus: SARM1 TIR NADase inhibitors, cell lysate, NAD-Glo luminescence (AID 1508614;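 active = compound whose remaining NAD level is above about 45 nM, limit read from the data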;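 note: higher remaining NAD means stronger inhibition of SARM1 NADase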). Particulars: SAM-TIR HEK293T lysate NADase, at 1 µM, stronger effect = higher value.
Chain of NAD(+) hydrolase SARM1 (Homo sapiens) (Q6SZW1 whole entry, looked up): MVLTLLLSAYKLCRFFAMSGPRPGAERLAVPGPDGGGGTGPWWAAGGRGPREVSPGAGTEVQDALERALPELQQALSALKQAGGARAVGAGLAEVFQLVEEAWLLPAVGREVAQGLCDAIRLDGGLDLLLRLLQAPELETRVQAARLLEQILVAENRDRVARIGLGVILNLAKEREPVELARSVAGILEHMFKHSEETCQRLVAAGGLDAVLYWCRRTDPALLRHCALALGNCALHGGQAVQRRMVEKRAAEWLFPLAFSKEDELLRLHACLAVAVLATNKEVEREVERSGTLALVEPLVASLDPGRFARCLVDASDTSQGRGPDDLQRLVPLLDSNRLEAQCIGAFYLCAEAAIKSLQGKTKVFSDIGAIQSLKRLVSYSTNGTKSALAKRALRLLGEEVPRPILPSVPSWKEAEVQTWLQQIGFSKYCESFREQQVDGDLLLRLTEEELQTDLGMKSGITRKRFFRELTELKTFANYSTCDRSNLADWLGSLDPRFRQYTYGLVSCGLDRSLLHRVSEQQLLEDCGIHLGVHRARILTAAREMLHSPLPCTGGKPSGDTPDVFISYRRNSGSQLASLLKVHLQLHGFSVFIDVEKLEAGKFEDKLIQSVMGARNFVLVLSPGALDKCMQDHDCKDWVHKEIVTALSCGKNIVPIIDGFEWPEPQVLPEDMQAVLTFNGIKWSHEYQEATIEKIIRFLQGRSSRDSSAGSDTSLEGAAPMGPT
A short description of experiment [9]: inhibitors of Cryptococcus chitosan production, flow cytometry, Cibacron Brilliant Red staining (AID 1347148; call rule not given here;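 note: compound exposure lasted three days at 37 degrees C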). Particulars: Cryptococcus neoformans chitosan, stronger effect = lower value; at 10 µM unless noted. On the technique in general: Flow cytometry measures light scatter and fluorescence of single cells or particles in a stream.
A short description of experiment [10]: viability rescue of complex I mutant cybrids, primary screen, cell-based, galactose medium, ATP luminescence (AID 1645843;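 active = z-score of at least 1.8 in each of two replicates, scored against plate mean and spread of sample wells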;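 note: positive z means more ATP and so rescue of galactose-driven cybrid death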). Particulars: complex I mutant cybrid cells, 72 h, stronger effect = higher value.
Experiment [11] deals with Hepatitis C virus NS3 helicase. Kind of experiment: HCV NS3 helicase inhibitors, primary screen, biochemical, fluorescence polarization, LOPAC1280 library (AID 687035; in the data active = inhibition above about 37%). Particulars: Purified HCV NS3 helicase, Cy5-dT15 ssDNA binding fluorescence polarization; stronger effect = higher value; concentration not given here. In general terms: In fluorescence polarisation assays a small probe gives low polarisation when free and higher when bound to something large.

A short description of experiment [12]: Cy5 fluorescence quenching or enhancement artefacts, artefact control for HCV NS3 helicase inhibitor project, biochemical, LOPAC1280 (AID 687037; call rule not given here). Particulars: Cy5-DNA-NS3h complex fluorescence interference counterscreen.
The nature of experiment [13]: phospholipid biosynthesis inhibitors in animal cells, primary screen, cell-based, LOPAC library, screen 4 (AID 1347384; call rule not given here). Particulars: phospholipid biosynthesis inhibition screen, at 10 µM.
Experiment [14] in a line: circadian clock period modulators, cell-based, LOPAC library, luminescence reporter (AID 2774; call rule not given here;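 note: values are relative to mean of DMSO wells on each plate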). Particulars: circadian reporter cells, at 7 µM, actives lie on both sides.
Experiment [15] deals with Mitogen-activated protein kinase 7 (Homo sapiens) (UniProt Q13164). Kind of experiment: ERK5 transactivation activators in reporter cells, primary screen, cell-based, HTS (AID 1508626;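 active = luciferase signal above three times the same-plate solvent-only control wells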;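 note: luciferase driven by Gal4-ERK5 fusion binding five Gal4 sites before minimal TATA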). Particulars: HeLa Gal4-ERK5 transactivation, 18 h, at 5 µM, stronger effect = higher value.
Chain of Mitogen-activated protein kinase 7 (Homo sapiens) (Q13164 whole entry, looked up, the tested form may be a part): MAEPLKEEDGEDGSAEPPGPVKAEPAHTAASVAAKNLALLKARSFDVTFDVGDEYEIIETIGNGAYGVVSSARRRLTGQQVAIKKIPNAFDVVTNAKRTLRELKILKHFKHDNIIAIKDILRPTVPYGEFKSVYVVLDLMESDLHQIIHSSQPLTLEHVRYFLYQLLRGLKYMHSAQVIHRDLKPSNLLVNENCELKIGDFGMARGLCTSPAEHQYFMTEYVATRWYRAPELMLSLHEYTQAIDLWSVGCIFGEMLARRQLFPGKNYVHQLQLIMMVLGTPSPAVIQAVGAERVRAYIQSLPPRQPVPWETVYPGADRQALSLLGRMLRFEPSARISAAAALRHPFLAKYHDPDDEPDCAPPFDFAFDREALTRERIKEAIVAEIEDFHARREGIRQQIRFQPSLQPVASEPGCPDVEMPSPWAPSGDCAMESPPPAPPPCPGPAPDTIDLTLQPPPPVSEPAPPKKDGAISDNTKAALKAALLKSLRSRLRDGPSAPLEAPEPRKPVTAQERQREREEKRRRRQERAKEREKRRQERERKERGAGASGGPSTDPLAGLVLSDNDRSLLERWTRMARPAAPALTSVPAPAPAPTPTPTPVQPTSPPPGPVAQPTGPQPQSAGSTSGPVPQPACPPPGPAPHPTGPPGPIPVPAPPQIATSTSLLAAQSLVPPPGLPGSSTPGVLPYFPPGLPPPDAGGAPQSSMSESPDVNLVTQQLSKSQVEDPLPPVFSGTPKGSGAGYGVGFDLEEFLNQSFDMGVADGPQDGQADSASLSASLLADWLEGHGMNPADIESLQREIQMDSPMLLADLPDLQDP
Experiment [16] in a line: growth inhibition of DIPG glioma cells, dose response, cell-based, SU-DIPG-XIII, MIPE5.0, CellTiter-Glo, qHTS (AID 1347064; cut-off not given, nearly all actives have AC50 up to about 23 µM;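 for AC50: cells exposed to compound for 48 hours before the viability read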). Particulars: SU-DIPG-XIII viability, CellTiter-Glo ATP luminescence. In general terms: In ATP-based viability assays light output follows the ATP content of the culture.
Where [17] appears, read: measured here: combination with BGB at IC20, at 0.5 µM.
Where [18] appears, read: measured here: combination with cisplatin at IC20, at 0.5 µM.
Where [19] appears, read: measured here: combo with BGB at IC20, at 0.5 µM.
Setting [20] is: measured here: combo with cisplatin at IC20, at 0.5 µM.
Setting [21] is: measured here: inhibition with BGB combination, at 0.05 µM.
Where [22] appears, read: measured here: inhibition with cisplatin combination, at 0.05 µM.
[23] abbreviates: measured here: combination with cisplatin, at 0.5 µM.
The mark [24] stands for this setting: measured here: combination with cisplatin, at 5 µM.
Where [25] appears, read: BGB combination, concentration series, at 5 µM.
Where [26] appears, read: cisplatin combination, concentration series, at 5 µM.
Setting [27] is: measured here: combo with BGB IC20, at 0.5 µM.
Where [28] appears, read: measured here: combo with cisplatin IC20, at 0.5 µM.

Broadly, the viability is the share of living cells, or the viability signal relative to a control. Take `c1nc2nc(Nc3ccc(N4CCOCC4)cc3)nc(NC3CCCCC3)c2[nH]1`: in experiment [1], the parasite load remaining was 59.2% (inactive) and the viability amounted to 68.1%.
Broadly, the inhibition is the change of the read-out against control, counted positive when it falls. As for `C/C(=C\C(=O)Nc1ccccc1C(=O)O)c1ccc2ccccc2c1`, the inhibition in experiment [2] (at 0.5 µM) was -36.1% (inactive) and -95.9% (inactive); in experiment [2] (setting [17]), -28.4% and -70.2%; in experiment [2] (setting [18]), -47.6% and -160%; in experiment [3] (at 0.5 µM), -6.95% (inactive) and -18.5% (inactive); in experiment [3] (setting [19]), -7.43% and -31.2%; in experiment [3] (setting [20]), -10.4% and -19.6%. Besides, the inhibition in [4] (at 0.5 µM) is 9.98% (inactive) and -21.6% (inactive); in [4] (setting [21]), 3.22% and -36.6%; in [4] (setting [22]), -9.11% and -30.4%; in experiment [5] (at 0.5 µM), -3.77% (inactive) and -16.3% (inactive); in [5] (setting [23]) it was 1.51% and -14.7%; in experiment [5] (setting [24]), 6.83% and -4.92%. For the same compound, the inhibition in [6] (setting [25]) was -7.61% and -2.79%; in [6] (at 0.5 µM), -8.12% (inactive) and -20.7% (inactive); in experiment [6] (setting [26]), 1.63% and -4.56%; in experiment [7] (at 0.5 µM), -12.6% (inactive) and 0.11% (inactive); in [7] (setting [27]), -9.38% and 5.29%; in [7] (setting [28]) it was -22.2% and -3.59%.
In the case of `CC(C)OC(=O)[C@H](C)N[P@](=O)(OC[C@H]1O[C@@H](n2ccc(=O)[nH]c2=O)[C@](C)(F)[C@@H]1O)Oc1ccccc1`, the inhibition in experiment [2] (at 0.5 µM) is -13.4% (inactive); in experiment [2] (setting [17]) it was 11.7%; in experiment [2] (setting [18]), -20.8%; in experiment [3] (at 0.5 µM) it was -3.62% (inactive); in [3] (setting [19]), -1.34%; in experiment [3] (setting [20]) it was -5.16%. Besides, the inhibition in experiment [4] (at 0.5 µM) is 0.46% (inactive); in experiment [4] (setting [21]) it was -14.4%; in [4] (setting [22]), -6.56%; in [5] (at 0.5 µM), -20% (inactive); in [5] (setting [23]), -25%; in [5] (setting [24]) it was -21.1%. Moreover, the inhibition in experiment [6] (setting [25]) is 0.431%; in experiment [6] (at 0.5 µM), -0.57% (inactive); in [6] (setting [26]) it was 20%; in experiment [7] (at 0.5 µM) it was 4.95% (inactive); in [7] (setting [27]), 12%; in [7] (setting [28]), 8.21%.
As for `Nc1nc2[nH]cc(CCc3ccc(C(=O)N[C@@H](CCC(=O)O)C(=O)O)cc3)c2c(=O)[nH]1`, the remaining NAD in [8] was 10 nM (inactive).
On to `C/C=C1\C2C=C(C)CC1(N)c1ccc(=O)[nH]c1C2` (stereo not drawn), for which the fold fluorescence in [9] is 4.5 [at 206.3 µM] (inactive).
For `CC(O)C1C(=O)N2C(C(=O)O)=C(SC3CNC(C(=O)N(C)C)C3)C(C)C12` (stereo not drawn), in [10], the z-score was 0.545 (inactive).
As to `C[C@]12C=CC(=O)N[C@@H]1CC[C@@H]1[C@@H]2CC[C@]2(C)[C@@H](C(=O)Nc3cc(C(F)(F)F)ccc3C(F)(F)F)CC[C@@H]12`, the remaining NAD in experiment [8] is 10 nM (inactive).
For the compound `NC(N)=Nc1nc(CSCCC(N)=NS(N)(=O)=O)cs1`, the inhibition in [11] is -3% (inactive). For the same compound, in experiment [12], the fluorescence ratio (interference) is 1 (inactive). Further, in [13], the call was inactive. In addition, in [10], the z-score is 1.1 (inactive) and 1.27 (inactive).
With `CC1(C)C(=O)N(CCN2CCC(C(=O)c3ccc(F)cc3)CC2)c2ccccc21`, the period change in experiment [14] is 0.085 h (inactive). Moreover, the inhibition in experiment [11] is -1% (inactive). Moreover, the fluorescence ratio (interference) in experiment [12] was 1 (inactive). For the same compound, the result in experiment [13] was inactive. Moreover, the z-score in experiment [10] is -1.21 (inactive).
`CCCCCCCCCCCCCCCC(=O)OC[C@@H](NC(=O)C(Cl)Cl)[C@H](O)c1ccc([N+](=O)[O-])cc1`: the remaining NAD in experiment [8] was 10 nM (inactive). Moreover, the luciferase signal in experiment [15] was 64 AU (inactive).
As a reminder, the AC50 is the midpoint of the concentration-response curve, whichever way the signal moves. Regarding `N#CC1(c2cccc(C(=O)Nc3cc(Oc4ccc5nc(NC(=O)C6CC6)sc5n4)ccc3F)c2Cl)CC1`, the AC50 in experiment [16] was 0.742 µM (active).
As to `C[N+]1(C)[C@@H]2CC(OC(=O)C(O)(c3cccs3)c3cccs3)C[C@H]1[C@@H]1O[C@@H]12` (stereo partly drawn), in [1], the parasite load remaining is 18% (inactive) and the viability amounted to 66.5%. In [10], the z-score was 0.685 (inactive).
For `O=C(O)CO.[NH2-].[NH2-].[Pt+2]`, the inhibition in experiment [2] (at 0.5 µM) was -21.5% (inactive); in [2] (setting [17]), -45.1%; in experiment [2] (setting [18]), 11.3%; in experiment [3] (at 0.5 µM), -6.84% (inactive); in experiment [3] (setting [19]), -6.51%; in experiment [3] (setting [20]) it was -6.47%. Further, the inhibition in experiment [4] (at 0.5 µM) was 4.06% (inactive); in experiment [4] (setting [21]) it was -8.1%; in experiment [4] (setting [22]) it was -3.04%; in [5] (at 0.5 µM), -20.3% (inactive); in experiment [5] (setting [23]) it was -13.9%; in experiment [5] (setting [24]) it was -30.3%. For the same compound, the inhibition in experiment [6] (setting [25]) was -0.864%; in experiment [6] (at 0.5 µM), -1.6% (inactive); in experiment [6] (setting [26]), 15.4%; in [7] (at 0.5 µM) it was 13.7% (inactive); in experiment [7] (setting [27]), 19.5%; in [7] (setting [28]), 18.5%.
Consider `O=C(Nc1ncc(SCCN2CCCC2)s1)[C@]1(c2ccc(S(=O)(=O)C3CC3)cc2)C[C@H]1C1CCCCC1`, for which the AC50 in experiment [16] was 16.6 µM (active).
`CCOC(=O)N[C@@H]1CC[C@@H]2[C@@H](C1)C[C@H]1C(=O)O[C@H](C)[C@H]1[C@H]2/C=C/c1ccc(-c2cccc(F)c2)cn1`: the compound was called inactive in experiment [16].
`OCc1ccc(-c2nn(Cc3ccccc3)c3ccccc23)o1`: the period change in [14] is -0.37 h (inactive). Besides, in experiment [11], the inhibition is 0% (inactive). The fluorescence ratio (interference) in experiment [12] is 1 (inactive). The fold fluorescence in experiment [9] was 11.2 [at 164.3 µM] (inactive). The result in experiment [13] was inactive. Further, the z-score in experiment [10] is -0.46 (inactive).
